RORgamma inh – ROR gamma (mouse) transcription inhibition | Drosophila S2 Gal4-RORgamma UAS-luciferase reporter, 20 h | Potency, µM (series often up to 53.6 µM), most hits filed as inhibitors | 5.4% of 310,000 active | P51450 | AID 2551; note: nearly all actives have a fitted effect of over 60% in size
Target sequence (P51450 whole entry, looked up, the tested form may be a part): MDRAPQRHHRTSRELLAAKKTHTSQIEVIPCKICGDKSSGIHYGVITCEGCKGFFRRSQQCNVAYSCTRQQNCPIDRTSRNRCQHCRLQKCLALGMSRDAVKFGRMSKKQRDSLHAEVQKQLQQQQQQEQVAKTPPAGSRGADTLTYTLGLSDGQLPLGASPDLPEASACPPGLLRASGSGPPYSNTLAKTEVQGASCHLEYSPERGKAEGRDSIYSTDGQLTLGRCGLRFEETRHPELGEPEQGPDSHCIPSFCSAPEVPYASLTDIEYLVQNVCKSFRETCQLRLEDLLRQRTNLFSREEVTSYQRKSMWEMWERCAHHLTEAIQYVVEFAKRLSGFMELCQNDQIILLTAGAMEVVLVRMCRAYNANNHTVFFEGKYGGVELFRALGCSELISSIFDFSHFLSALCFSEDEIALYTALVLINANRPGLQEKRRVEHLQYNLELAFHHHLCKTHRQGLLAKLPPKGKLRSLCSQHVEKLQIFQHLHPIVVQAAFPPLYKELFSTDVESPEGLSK
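A Gal4/UAS one-hybrid system in insect cells: metallothionein-promoter Gal4–ROR gamma fusion plus Photinus luciferase reporter. Copper sulfate 700 uM final, 20 hr ambient incubation, luminescent detection after 10 min with reagent.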
LDHA block – inhibitors of human lactate dehydrogenase A | P00338 | purified LDHA, NADH/diaphorase-resazurin fluorescence; hits give low values | activity change, % (values are at about 110 or 230 µM) | 0.15% of 480,000 active | AID 1347041; in the data active = activity change below about -30%; inconclusive = mostly about -25% to -30%
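Human LDH5 (2 nM) was incubated with 0.06 mM NADH and 0.2 mM pyruvate for 5 min at room temperature in Tris pH 7.4. Remaining NADH was coupled through diaphorase/resazurin, and resorufin fluorescence was read at 0 and 20 min.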
DT40 TDP1 no CPT – qHTS for Inhibitors of human tyrosyl-DNA phosphodiesterase 1 (TDP1): qHTS in cells in absence of CPT; DT40 Tdp1-/- hTDP1 cells, no CPT, ATP luminescence, 48 h; Potency, µM (highest dose often 46.2 µM), actives largely listed as inhibitors; 15% of 420,000 active; note: nearly all actives have a fitted effect of over 55% in size
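Camptothecin absent (DMSO only). Human TDP1-complemented DT40 knockout cells, 400 cells/well, 37 °C for minimum 48 hr; ATP measured via CellTiter-Glo, 30 min dark incubation, luminescence.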
DT40 TDP1 CPT – DT40-hTDP1 cell growth loss with CPT. Potency, µM (highest dose often 46.2 µM), actives largely listed as inhibitors. chicken DT40 Tdp1-/-;hTDP1 cells + 20 nM CPT, ATP luminescence, 48 h. 12% of 420,000 active; note: nearly all actives have a fitted effect of over 55% in size
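Chicken DT40 Tdp1-/- cells complemented with human TDP1, 400 cells/well, exposed to compounds plus 20 nM camptothecin for at least 48 h at 37 C; viability read as ATP content by CellTiter-Glo luminescence.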
IL1B secr inh – blocks inflammasome-driven IL-1 beta release | activity change, % at 57.5 µM | 4.7% of 360,000 active | AID 743279 | THP-1 LPS/ATP IL-1B secretion, AlphaLISA, 16 h; hits give low values; in the data active = activity change below about -50%; inconclusive = mostly about -30% to -49%
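THP-1 cells pretreated 1 hr with compounds (up to 57.5 uM final), then stimulated with LPS (250 ng/mL final) plus ATP (1.25 mM final); secreted IL-1B measured by AlphaLISA after 16 hr, decreased signal indicating inhibition.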
Gal4-VP16 FLuc – counter-screen for ROR gamma inhibitors: Gal4-VP16 reporter; Drosophila S2 Gal4-VP16 UAS-luciferase, luminescence, 20 h; Potency, µM (top dose mostly 53.6 µM), usual class: inhibitors; 3.5% of 310,000 active;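 note: Gal4-VP16 expression switched on by copper sulfate through the metallothionein promoter; nearly all actives have a fitted effect of over 50% in size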
Each line names hits and unclear results; the compound was inactive in the other large screens. The list is not random: actives were taken first. Their share in the collection is about 18%. Unless noted, calls come from the whole dose curve; as a rule, active = well fitted curve in the direction sought with a large enough effect; inconclusive = small, poorly fitted or top-dose-only effect, or another doubt; inactive = no such curve, though single readings can be large; an effect the other way counts as inactive or inconclusive.

CC(C)Cn1nc(C(=O)Nc2ccc(SC(F)F)cc2)c2ccccc2c1=O	none (no result: RORgamma inh, DT40 TDP1 no CPT, DT40 TDP1 CPT, IL1B secr inh, Gal4-VP16 FLuc)
CCCCc1ccc(S(=O)(=O)NCCc2ccncc2)cc1	RORgamma inh inconclusive, DT40 TDP1 no CPT 12µM, DT40 TDP1 CPT 23µM, Gal4-VP16 FLuc inconclusive
COc1ccc(-c2sc3cc(OC)c(OC)cc3c2C#CCCO)cc1	DT40 TDP1 no CPT inconclusive, DT40 TDP1 CPT inconclusive, IL1B secr inh inconclusive (no result: RORgamma inh, Gal4-VP16 FLuc)
CCOC(=O)C1CCN(S(=O)(=O)c2ccc(OCC(=O)OC)cc2)CC1	IL1B secr inh -53
COc1ccccc1-c1cc(Nc2ccc(F)cc2)ncn1	DT40 TDP1 no CPT 23µM, DT40 TDP1 CPT inconclusive, Gal4-VP16 FLuc inconclusive (no result: LDHA block, IL1B secr inh)

Screens (PubChem)
